Assay results published in paper PMC8384837, “Expanding the binding specificity for RNA recognition by a PUF domain”.
Where a chain is given by its changes, count along the chain named.

Tests used:
Assay in all cases: yeast three-hybrid, YBZ-1, SC-Leu-His + 0.5 mM 3-AT, 4 days
Conditions in all cases: tags: N-Gal4 AD-HA kept; label: inside an RPR1-promoter hybrid RNA with tandem MS2 sites; ssRNA
PUM1 PUF domain R6-IYV = biological target: T1, PUM1 PUF domain R6-IYV (Homo sapiens, UniProt Q14671 828-1176, N1043I;Q1047V)
T1 sequence: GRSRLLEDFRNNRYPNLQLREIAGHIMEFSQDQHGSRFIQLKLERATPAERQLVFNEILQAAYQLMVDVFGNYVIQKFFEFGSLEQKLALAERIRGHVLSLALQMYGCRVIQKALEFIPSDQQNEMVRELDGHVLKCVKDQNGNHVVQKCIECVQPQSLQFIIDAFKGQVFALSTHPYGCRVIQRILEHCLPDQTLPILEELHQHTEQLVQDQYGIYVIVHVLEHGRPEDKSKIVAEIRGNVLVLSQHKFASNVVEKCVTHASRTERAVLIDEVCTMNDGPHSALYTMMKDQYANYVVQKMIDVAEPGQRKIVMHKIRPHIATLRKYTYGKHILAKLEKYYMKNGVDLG
Procedure, shortened: (§1)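 The interaction score is the logarithmic change in variant frequency from input to selection. It uses log2, with a pseudocount of 1 for absent variants, and frequencies came from PCR-amplified, Illumina-sequenced repeat regions. The libraries were Pumilio-1 PUF domains randomized at the three base-contacting residues per repeat, co-expressed with matching RNA elements in strain YBZ-1 (LexA–MS2 coat fusion, HIS3 reporter). Plating lasted four days on SC-Leu (input) or SC-Leu-His + 0.5 mM 3-AT (selection).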

PUM1 PUF domain R6-CFC = biological target: T2, PUM1 PUF domain R6-CFC (Homo sapiens, UniProt Q14671 828-1176, N1043C;Y1044F;Q1047C)
T2 sequence: T1 sequence with I216C, Y217F, V220C
Procedure, shortened: as §1

PUM1 PUF domain R5-KHG = PUM1 PUF domain R5-KHG (Homo sapiens, UniProt Q14671 828-1176, C1007K;R1008H;Q1011G)
Procedure, shortened: as §1

PUM1 PUF domain R4-DHE = PUM1 PUF domain R4-DHE (Homo sapiens, UniProt Q14671 828-1176, N971D;Q975E)
Procedure, shortened: as §1

PUM1 PUF domain R4-SWG = PUM1 PUF domain R4-SWG (Homo sapiens, UniProt Q14671 828-1176, N971S;H972W;Q975G)
Procedure, shortened: as §1

PUM1 PUF domain R7-RCQ = PUM1 PUF domain R7-RCQ (Homo sapiens, UniProt Q14671 828-1176, S1079R;N1080C;E1083Q)
Procedure, shortened: as §1

PUM1 PUF domain R5-QKC = PUM1 PUF domain R5-QKC (Homo sapiens, UniProt Q14671 828-1176, C1007Q;R1008K;Q1011C)
Procedure, shortened: as §1

PUM1 PUF domain R2-EWT = PUM1 PUF domain R2-EWT (Homo sapiens, UniProt Q14671 828-1176, N899E;Y900W;Q903T)
Procedure, shortened: as §1

GGCUAGAACUAGUGGAUCCCCCGGCGCCCGGCGGCUCGAGCCCGGGUAAGUGUAAAUAGUCUGCAUGCCGCCGGGCGCCAUGCCUGCAGGUCGACUCUAGAAAACAUG
binding signal (PUM1 PUF domain R6-IYV): 2.91 log2 enrichment (interaction score)
binding signal (PUM1 PUF domain R6-CFC): 1.34 log2 enrichment (interaction score)
binding signal (PUM1 PUF domain R5-KHG): 3.79 log2 enrichment (interaction score)

GGCUAGAACUAGUGGAUCCCCCGGCGCCCGGCGGCUCGAGCCCGGGUAAGUGAAAAUAGUCUGCAUGCCGCCGGGCGCCAUGCCUGCAGGUCGACUCUAGAAAACAUG
binding signal (PUM1 PUF domain R6-CFC): 4.06 log2 enrichment (interaction score)

GGCUAGAACUAGUGGAUCCCCCGGCGCCCGGCGGCUCGAGCCCGGGUAAGUGUACAUAGUCUGCAUGCCGCCGGGCGCCAUGCCUGCAGGUCGACUCUAGAAAACAUG
binding signal (PUM1 PUF domain R4-DHE): 2.01 log2 enrichment (interaction score)

GGCUAGAACUAGUGGAUCCCCCGGCGCCCGGCGGCUCGAGCCCGGGUAAGUGUAUAUAGUCUGCAUGCCGCCGGGCGCCAUGCCUGCAGGUCGACUCUAGAAAACAUG
binding signal (PUM1 PUF domain R4-DHE): 4.57 log2 enrichment (interaction score)
binding signal (PUM1 PUF domain R4-SWG): 2.5 log2 enrichment (interaction score)

GGCUAGAACUAGUGGAUCCCCCGGCGCCCGGCGGCUCGAGCCCGGGUAAGUCUAAAUAGUCUGCAUGCCGCCGGGCGCCAUGCCUGCAGGUCGACUCUAGAAAACAUG
binding signal (PUM1 PUF domain R7-RCQ): 2.3 log2 enrichment (interaction score)

GGCUAGAACUAGUGGAUCCCCCGGCGCCCGGCGGCUCGAGCCCGGGUAAGUGUUAAUAGUCUGCAUGCCGCCGGGCGCCAUGCCUGCAGGUCGACUCUAGAAAACAUG
binding signal (PUM1 PUF domain R5-QKC): 3.74 log2 enrichment (interaction score)

GGCUAGAACUAGUGGAUCCCCCGGCGCCCGGCGGCUCGAGCCCGGGUAAGUGUAAAAAGUCUGCAUGCCGCCGGGCGCCAUGCCUGCAGGUCGACUCUAGAAAACAUG
binding signal (PUM1 PUF domain R2-EWT): 2.39 log2 enrichment (interaction score)
